ALDH1A1 inh – ALDH1A1 (human) enzyme inhibition | Potency, µM (highest dose often 75.3 µM), without a hit: at the highest dose activity, negative = inhibition, actives largely listed as inhibitors | actives 7.3% (n = 220,000) | Purified ALDH1A1, NADH fluorescence, propionaldehyde substrate | P00352 | AID 1030;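 also: potency is read from the fitted curve at half-maximal effect; plate controls were no enzyme wells and a reference inhibitor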
HPGD block – blocks human HPGD enzyme activity; purified HPGD, NADH fluorescence kinetic, PGE2 substrate; Potency, µM, for inactives: at the highest dose activity change, negative = inhibition, most hits filed as inhibitors; actives 4.3% (n = 150,000); also: potency is read from the fitted curve at half-maximal effect
Target sequence (P15428 whole entry, looked up): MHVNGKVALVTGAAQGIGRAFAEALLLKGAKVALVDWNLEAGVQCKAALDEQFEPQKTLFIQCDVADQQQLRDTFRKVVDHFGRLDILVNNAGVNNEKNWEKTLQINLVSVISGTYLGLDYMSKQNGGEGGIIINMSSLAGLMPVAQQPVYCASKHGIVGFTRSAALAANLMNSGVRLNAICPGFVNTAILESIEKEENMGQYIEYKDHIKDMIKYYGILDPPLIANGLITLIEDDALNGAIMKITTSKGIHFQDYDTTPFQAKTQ
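NADH formation kinetics: reaction with 30 uM PGE2 and 1 mM NAD+ (final), 20 nM enzyme, Tris-HCl pH 8 with Tween 20, after 15 min compound preincubation at room temperature. Fluorescence change, last versus first of five reads.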
IMPase cell inh – IMPase inhibition in cells. CHO-M1 cells, IP1 accumulation, HTRF TR-FRET ratio. inhibition (IP1 accumulation), % at 46.1 µM. P97697. AID 901. 120,000 tested, under 10 active; active = well fitted curve in the direction sought with a large enough effect in the signal ratio, not every such curve was filed as active; inconclusive = small, poorly fitted or top-dose-only effect, or a change in a side signal; inactive = no such curve, though single readings can be large or run the other way; the % refers to the signal ratio;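 also: cells stimulated with carbachol in lithium chloride buffer; plate controls were DMSO basal wells for no effect and reference inhibitor wells for full effect; higher means more IMPase inhibition seen as more IP1 and lower FRET ratio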
Target sequence (P97697 whole entry, looked up): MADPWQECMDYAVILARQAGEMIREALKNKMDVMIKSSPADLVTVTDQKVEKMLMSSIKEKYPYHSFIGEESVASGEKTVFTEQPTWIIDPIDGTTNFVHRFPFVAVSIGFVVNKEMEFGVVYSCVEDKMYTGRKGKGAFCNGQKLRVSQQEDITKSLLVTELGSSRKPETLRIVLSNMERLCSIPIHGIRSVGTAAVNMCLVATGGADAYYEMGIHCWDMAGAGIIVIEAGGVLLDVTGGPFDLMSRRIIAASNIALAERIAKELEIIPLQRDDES
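Carbachol-driven Gq signalling in CHO-M1 cells (2000/well) generates IP1. Compounds that block IMPase raise IP1 and so reduce the FRET signal from Eu-anti-IP1 and d2-IP1 after a 10 min room-temperature lysis.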
* = called active by the depositor; ? = inconclusive; . = no result given; ! = repeats disagree; [ ] = remark or other dose. A selection: hits, their analogues and other compounds. The true share with any hit is near 9%. Unless noted, calls follow the shape of the dose curve; as a rule, active = well fitted inhibition curve with a large enough effect (not every such curve was filed as active); inconclusive = small, poorly fitted or top-dose-only effect, or another doubt; inactive = no such curve, though single readings can be large or run the other way. Unless noted, % is scaled to controls: 0 for no effect and ±100 for the full control effect.

SMILES	ALDH1A1 inh	HPGD block	IMPase cell inh
N=C(c1cccc([N+](=O)[O-])c1)N1CCCCC1	5%	.	.
CS(=O)(=O)N(Cc1ccco1)CC(O)Cn1cc(C=O)c2ccccc21 (stereo unspecified)	1.3µM*	-25%	-10
CCOc1ccc(NC(=O)C2CCN(c3nnnn3-c3ccccc3)CC2)cc1	13µM*	-3%	0
O=C(c1cc2ccccc2c(=O)o1)N1CCc2ccccc2C1	2%	25µM*	-2
O=C(CSc1nc(-c2ccco2)cc(C(F)(F)F)n1)NCCN1CCOCC1	5%	.	.
Nc1nnc(SCC(=O)OCC(=O)Nc2ccccc2)s1	1%	.	.
COc1ccc(NC(=O)c2cc(C(C)C)on2)c(OC)c1	4µM*	?	3
CC(C(=O)NN)c1ccc([N+](=O)[O-])cc1 (stereo unspecified)	-7%	.	.
COc1cc(/C=C/C(=O)O)cc(S(=O)(=O)N2CCc3ccccc3C2)c1OC	-6%	.	.
Cn1c(=O)c2c(nc(N3CCC(C(N)=O)CC3)n2CCSc2nc3ccccc3s2)n(C)c1=O	2%	-2%	-2
O=C(OCC(=O)N1CCN(S(=O)(=O)c2ccc(Cl)cc2)CC1)c1ccc([N+](=O)[O-])o1	25µM*	.	.
COc1ccccc1OCC(=O)Nc1cccc(C(=O)N2CCOCC2)c1	?	-17%	5
CC(C)CN1CCCC2(CCN(C(=O)c3cc(C(F)(F)F)cc(C(F)(F)F)c3)CC2)C1	4%	-4%	.
Cc1cccc(C)c1NC(=O)C1=C(O)c2sccc2N(C)S1(=O)=O	-5%	.	.
CCC(C)Nc1nc(-c2ccc3c(c2)NC(=O)CO3)cs1 (stereo unspecified)	3.5µM*	-7%	4
COc1cc(SC#N)ccc1N=Cc1c(C)[nH]n(-c2ccc(C)cc2C)c1=O	0.71µM*	8.9µM*	15
CCc1ccc(C(=O)/C=C/c2ccc([N+](=O)[O-])o2)cc1	3.5µM*	-24%	-2
CC(C)c1ccc(NC(=O)C(C)N(c2ccccc2)S(C)(=O)=O)cc1 (stereo unspecified)	.	.	0
CCn1c(=O)n(CCc2ccccc2)c(=O)c2c3c(sc21)CCCC3	-2%	-8%	0
CCC(C)C(=O)Nc1ccc(OC)cc1OC (stereo unspecified)	8%	0%	-2
CS(=O)(=O)N(Cc1ccccc1)c1ccc(C(=O)Nc2cccc(Cl)c2)cc1	.	.	-1
COc1ccc(N2CCN(C(CNS(=O)(=O)c3cccs3)c3cccnc3)CC2)cc1 (stereo unspecified)	-18%	-8%	-5
CC(C)Cn1nc(C(=O)OCC(=O)NCC(F)(F)F)c2ccccc2c1=O	0%	.	.
CCCCCn1c(SCC(=O)OC)nc2c1c(=O)[nH]c(=O)n2C	4%	-6%	-2
COc1ccc(/C(C)=N/NC(=O)c2ccccc2OCc2ccccc2)c(OC)c1	-8%	.	.
SMILES	ALDH1A1 inh	HPGD block	IMPase cell inh
Cc1ccc(NC(=O)c2c([N+](=O)[O-])c(C(C)(C)C)nn2C)c(C)c1	-5%	-3%	.
CC(C(=O)N1CCN(c2ccc([N+](=O)[O-])cc2)CC1)N1C(=O)C2CC=CCC2C1=O (stereo unspecified)	-98%	.	.
Cc1cc(Cl)c(S(=O)(=O)N2CCN(c3ccc(F)cc3)CC2)cc1OCC(=O)NC1CCCCC1	-4%	-19%	11
CN1CC[C@@]2(CCCN(S(=O)(=O)c3ccccc3)C2)C1	-15%	-10%	.
CCCc1c(C(=O)NNc2ccc(C)cc2)cnn1-c1ccccc1	14µM*	.	.
NC(=[SH+])N=N/C=C1/C=CC=CN1.O=S(=O)(O)O.[Fe]	?	-11%	.
CC1=C(C(=O)OC(C)C)C(c2cncc(-c3ccc(F)cc3)c2)C(C#N)=C(N)O1 (stereo unspecified)	?	-13%	.
COc1ccc(NC(=O)Cn2cc(S(=O)(=O)N3CCC(C)CC3)c3ccccc3c2=O)cc1Cl	.	.	4
Cc1occc1-c1nnc(SCC(=O)N2CCc3ccccc32)o1	0.79µM*	-12%	-1
Cc1ccccc1NC(=S)N(Cc1ccccc1)Cc1cccnc1	6%	.	.
CC(=O)N[C@@H](CSC/C=C(\C)CC/C=C(\C)CCC=C(C)C)C(=O)O	6%	-7%	.
CCCNC(=O)CCCCn1c(=S)[nH]c2c([nH]c3ccc(OC)cc32)c1=O	0%	.	.
COCC1CCN(C(=O)c2cc(COc3ccc4ncccc4c3)on2)CC1	8%	.	.
Cc1ccc(C)n1-c1ccc(C(=O)NCC2CCCO2)cc1 (stereo unspecified)	-10%	8.9µM*	-3
O=C(NCc1cccnc1)c1ccc(NC(=O)c2ccco2)cc1	10%	-8%	5
CC1(C)OC(=O)C(=CNc2ccccc2F)C(=O)O1	?	-7%	-7
CCOC(=O)c1[nH]c2c(c1Cc1ccccc1OC)C(=O)CC(c1ccc(OCC)cc1)C2 (stereo unspecified)	.	.	-4
COc1ccc(N2C(=O)CC(N3CCN(c4ccc(S(C)(=O)=O)cc4)CC3)C2=O)cc1 (stereo unspecified)	22µM*	-12%	-1
O=C(c1cc2cc(Br)ccc2oc1=O)N1CCCC1	-5%	20µM*	4
Fc1ccc(NC(=S)Nc2ccccc2Cl)cc1	-2%	.	.
Cc1cccc(N(Cc2ccc(Cl)cc2)S(C)(=O)=O)c1	6%	.	.
O=C(Nc1ccc(N2C(=O)CCC2=O)cc1Cl)c1cccs1	2%	.	.
Cn1c(=O)cc(SCC(=O)N2CCCC2)c2ccc(Cl)cc21	?	14µM*	-29
CCOC(=O)c1c(-c2ccc(C)cc2C)csc1NC(=O)c1ccccc1Cl	.	.	-8
COc1ccc(NC(=O)CSc2nnc(-c3ccccc3)n2N)cc1	2%	-9%	-10
SMILES	ALDH1A1 inh	HPGD block	IMPase cell inh
COc1ccc(OCCSc2nc3ccccc3n2CC(=O)O)cc1	5%	-4%	-5
CC1(C)CC(=O)C(C=Nc2ccc(O)c(N=CC3=C(O)CC(C)(C)CC3=O)c2)=C(O)C1	1.1µM*	.	.
COCCNc1nc2c(c(=O)n(C)c(=O)n2C)n1Cc1c(F)cccc1Cl	.	.	6
COc1cc(-c2nn3c(COc4ccccc4)nnc3s2)cc(OC)c1OC	?	?	-6
O=C(O)c1ccc(Sc2nnnn2-c2ccccc2)c([N+](=O)[O-])c1	-9%	?	-3
COc1cc([N+](=O)[O-])c(OC)cc1SCc1n[nH]c(=S)n1-c1ccc(F)cc1	2.2µM*	.	.
O=C(NCCC1=CCCCC1)c1ccc([N+](=O)[O-])cc1	-11%	-17%	-3
Cc1cc2cc(CNC(=O)Nc3ccccc3)ccc2n1C	3%	-28%	-17
COC(=O)c1cc(NC(=O)CSC2=NCCS2)cc(C(=O)OC)c1	13µM*	.	.
Cc1cccnc1Sc1c([N+](=O)[O-])ncn1C	16µM*	-8%	-5
CN(C)c1ccc(NC(=O)c2cn(-c3ccccc3)nc2-c2cccs2)cc1	8.9µM*	-13%	5
Cc1cccc2c1N(CCOc1ccccc1Cl)C(=O)C2=O	1%	-20%	4
O=C(c1ccccc1SCc1ccc(F)cc1)N1CCOCC1	0%	.	.
CCOC(=O)c1cccc(NC(=O)CSc2nnc(-c3ccoc3C)n2CCOC)c1	20µM*	-14%	15
